# Hits are enriched below; roughly 3.5% of the tested compounds scored in any of these assays.
# Anthrax LF inh2: inhibitors of Bacillus anthracis lethal factor protease; P15917; multiplex microsphere protease cleavage assay, LF; inhibition, % at 10 µM; 360,000 tested, 0.12% active; AID 588501; in the data active = inhibition above about 30%; inconclusive = no clear call, values can overlap the other calls; also: plate controls were buffer without enzyme for full effect and enzyme alone for no effect
# Target sequence (P15917 whole entry, looked up): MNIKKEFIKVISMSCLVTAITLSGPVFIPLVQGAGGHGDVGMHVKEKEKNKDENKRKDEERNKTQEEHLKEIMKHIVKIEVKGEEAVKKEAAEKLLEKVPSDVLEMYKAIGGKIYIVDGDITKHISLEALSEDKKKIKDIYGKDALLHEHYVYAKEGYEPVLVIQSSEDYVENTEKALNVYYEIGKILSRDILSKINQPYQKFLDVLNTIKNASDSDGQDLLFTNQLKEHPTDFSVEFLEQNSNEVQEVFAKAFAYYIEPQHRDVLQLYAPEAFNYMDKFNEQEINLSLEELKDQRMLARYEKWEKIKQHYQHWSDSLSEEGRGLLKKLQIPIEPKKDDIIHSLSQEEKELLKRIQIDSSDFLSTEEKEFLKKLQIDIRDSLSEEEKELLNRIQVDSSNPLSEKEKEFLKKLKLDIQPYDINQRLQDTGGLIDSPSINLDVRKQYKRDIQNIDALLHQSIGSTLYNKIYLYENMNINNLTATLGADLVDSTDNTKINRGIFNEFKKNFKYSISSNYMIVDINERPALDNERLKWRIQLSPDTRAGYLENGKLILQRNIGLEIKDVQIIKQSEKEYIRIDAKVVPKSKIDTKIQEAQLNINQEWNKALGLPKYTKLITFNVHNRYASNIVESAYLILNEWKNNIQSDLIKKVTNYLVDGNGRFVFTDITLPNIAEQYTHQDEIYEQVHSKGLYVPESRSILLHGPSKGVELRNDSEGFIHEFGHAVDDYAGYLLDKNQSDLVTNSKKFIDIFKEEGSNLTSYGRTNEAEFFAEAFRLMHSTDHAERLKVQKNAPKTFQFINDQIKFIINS
# BoNT A protease: inhibitors of Botulinum neurotoxin A light chain protease; multiplex microsphere protease substrate cleavage, flow cytometry; AID 588499; inhibition, % at 10 µM; 360,000 tested, 0.17% active; in the data active = inhibition above about 30%; inconclusive = no clear call, values can overlap the other calls; also: plate controls were buffer without enzyme for full effect and enzyme alone for no effect
# BoNT F protease: blocks Botulinum neurotoxin F light chain protease | Multiplex microsphere protease cleavage assay, flow cytometry | inhibition, % at 10 µM | 360,000 tested, 0.22% active | AID 588497; in the data active = inhibition above about 35%, passing the limit was not always enough; inconclusive = no clear call, values can overlap the other calls; also: plate controls were buffer without enzyme for full effect and enzyme alone for no effect
# Bead autofluor: counter-screen for toxin protease inhibitors: compound fluorescence. 360,000 tested, 3.1% active. fluorescence intensity (concentration not given with the values). compound autofluorescence counterscreen, microsphere flow cytometry; stronger effect = higher value. AID 624483; in the data active = fluorescence intensity above about 16000; inconclusive = no clear call, values can overlap the other calls
# BoNT-A LC CP1: inhibitors of Botulinum neurotoxin A light chain protease | shares compounds with BoNT F protease | multiplex microsphere protease assay, flow cytometry | inhibition, % at 10 µM | 720 tested, 3% active; in the data active = inhibition above about 32%
# BoNTF LC inh 1: inhibitors of Botulinum neurotoxin F light chain protease; multiplex microsphere protease cleavage assay, flow cytometry; shares compounds with BoNT F protease; 720 tested, under 10 active; inhibition, % at 10 µM
# Anthrax LF CP1: inhibitors of Bacillus anthracis lethal factor protease. shares compounds with BoNT F protease. multiplex microsphere protease cleavage assay, LF. inhibition, % at 10 µM. 720 tested, under 10 active
# An asterisk follows results filed as active; ? = inconclusive; . = no result shown. Unless noted, no rule for the calls is given here.
SMILES,Anthrax LF inh2,BoNT A protease,BoNT F protease,Bead autofluor,BoNT-A LC CP1,BoNTF LC inh 1,Anthrax LF CP1
NC(=O)Cn1nc(-c2ccccc2)nc1-c1ccccc1,31.0*,-2.3,?,4464,-2.3,-5.6,4.5
O=C(Nc1nc2c(s1)CN(Cc1ccccc1)CC2)c1cccc(S(=O)(=O)N2CCc3ccccc32)c1,30.2*,20.0,5.2,13649,8.4,13.4,5.6
CCc1nc(SCC(=O)NCCc2ccccc2)n[nH]1,-5.8,0.6,35.3*,3454,1.1,0.4,2.7
CC(C)CCN1CCN=C1Nc1ccccc1,0.7,0.1,-6.7,3783,.,.,.
COc1cccc(-c2ncc3ccccn23)c1,11.0,5.4,-3.6,3261,1.8,-1.5,-0.8
CCNC(=O)C1(C)CCCN(C(=O)c2cc(OC)ccc2Br)C1 (stereo not drawn),4.0,0.0,0.2,2988,.,.,.
CCOCCCNC(=O)C(c1ccc(C)cc1)N(Cc1ccc2c(c1)OCO2)C(=O)CNC(C)=O (stereo not drawn),-3.3,0.4,35.1*,3476,-0.5,1.1,-0.9
NS(=O)(=O)c1cccc(NC(=O)CC(NC(=O)c2ccccc2Cl)c2ccccc2)c1 (stereo not drawn),9.0,-1.5,34.7*,3427,0.6,-4.2,-0.8
Cc1nc(C)c(-c2ccn(C(=O)NC(C)C)n2)s1,3.2,0.8,38.3*,3164,1.7,-2.0,2.6
COCCOc1cc(NC(=O)c2cccc(OC)c2)c(Cl)cc1Cl,4.3,-0.4,-5.7,4804,.,.,.
CC(C)(NC(=O)c1ccccc1)c1nc2ccccc2s1,4.6,0.1,-2.7,3908,.,.,.
COc1ccc(-c2ncc3ccccn23)cc1,12.9,8.8,1.2,4513,1.5,1.3,5.8
Cc1ccc(-c2nnn(CC(=O)Nc3ccccc3N3CCOCC3)n2)cc1,-1.8,0.2,4.4,7835,.,.,.
C=CCn1c(SCC(N)=O)nnc1-c1ccccc1O,3.5,0.9,17.7,3142,.,.,.
CCSC(=O)N1c2ccc(OC)cc2C=CC1C#N (stereo not drawn),-2.0,0.0,1.2,3730,.,.,.
Cc1ccc(C2CC(c3ccc(NS(C)(=O)=O)cc3)=NN2C(=O)c2ccco2)cc1 (stereo not drawn),1.5,3.3,36.1*,2791,0.7,-3.9,0.3
N#Cc1cccc(C(c2nnnn2C2CCCC2)N2CCCCCC2)c1 (stereo not drawn),-3.4,0.4,32.2,3317,1.9,2.0,3.1
Oc1ccc(Br)cc1C=Nc1ccc2c3c(cccc13)CC2,13.3,33.3*,-4.6,3654,8.3,-1.5,4.2
COc1cc2c(cc1OC)CN(CC(=O)Nc1ccc(C)c(C)c1)CC2,4.4,-1.4,6.5,3619,.,.,.
Cc1cc(C)n(-c2nc(NCCN(C)C)c3c4c(sc3n2)COC(C)(C)C4)n1,?,0.7,29.4,3541,.,.,.
O=C1NC(=O)[C@]2(Cc3ccccc3N3CCN(c4ccccc4)CC32)C(=O)N1Cc1ccccc1 (stereo partly drawn),1.4,2.2,5.9,4621,.,.,.
O=C(O)C1CCCCC1C(=O)NCCCN1CCCC1=O (stereo not drawn),-0.3,-2.7,48.0*,4270,-0.3,-4.9,-3.2
O=C(CN1CCOCC1)Nc1ccc(Cl)cn1,31.7*,1.3,22.3,?,0.8,-0.7,1.7
COc1cc(NC(=O)C2CCCCC2)c(OC)cc1NC(=O)c1ccccc1,-11.1,-0.4,-12.7,3684,.,.,.
CCOC(=O)C1(CCOc2ccccc2)CCN(Cc2cccc(OC)c2O)CC1,11.3,-0.4,?,4124,.,.,.
SMILES,Anthrax LF inh2,BoNT A protease,BoNT F protease,Bead autofluor,BoNT-A LC CP1,BoNTF LC inh 1,Anthrax LF CP1
COc1ccc(Nc2ccc3c(c2)=NC2(CCCCC2)[N+]=3[O-])cc1,-9.6,0.3,-12.3,7525,.,.,.
Cc1cc2cc(CNC(=O)C(C)Oc3ccccc3)ccc2n1C (stereo not drawn),-10.2,90.0*,-56.9,2556,3.8,-4.3,2.2
Nc1c(C(=O)Nc2nccs2)sc2nc(-c3cccs3)cc(C(F)(F)F)c12,5.7,9.0,82.0*,5256,9.6,10.0,3.5
CCOP(=O)(O)c1cccc(OCCOCCOc2cccc(P(=O)(O)OCC)c2)c1,-4.1,0.3,-4.2,4127,.,.,.
O=C(NC(=S)Nc1ccc2c(c1)OCO2)c1ccc(Cl)cc1,-0.2,-1.8,-18.7,2408,.,.,.
Cc1cc2cc(CNC(=O)Nc3ccccc3)ccc2n1C,-78.2,55.6*,-153.4,2200,9.7,-48.2,-8.0
O=C(Nc1ccccc1C(=O)O)c1cccc(S(=O)(=O)Nc2ccc(Br)cc2)c1,1.6,-0.6,16.4,2788,0.5,-2.0,-0.4
Cn1cnc([N+](=O)[O-])c1Sc1nc2ccccc2[nH]1,33.8*,-0.6,4.5,4159,0.5,-3.0,-0.4
O=C(Nc1ccc(Nc2ccncc2)cc1)c1ccc([N+](=O)[O-])cc1,35.8*,0.7,-7.7,3510,-1.3,-9.8,-2.1
CCC(=O)Nc1cccc(C(=O)N(Cc2ccccc2)Cc2ccccc2)c1,2.9,-1.9,44.1*,4143,-0.8,-1.8,-3.4
COc1cc(OC)cc(-c2ncc3ccccn23)c1,6.2,4.5,-6.9,4252,1.6,-10.2,1.2
Cc1cccnc1NC(=O)c1cccc(S(=O)(=O)N2CCCc3ccccc32)c1,-3.2,3.9,6.3,3988,.,.,.
O=C(/C=C/c1cccs1)c1ccco1,5.4,3.0,2.6,3565,.,.,.
O=C1CN(C(=O)c2ccc(Cl)c([N+](=O)[O-])c2)c2ccccc2N1,32.1*,0.6,5.9,3053,0.2,0.3,0.6
O=C(Cc1ccccc1)c1ccc(Cl)cc1,30.2*,?,?,3769,1.9,-3.0,-4.7
CCCn1c(SCC(=O)N2CCCc3ccccc32)nnc1-c1ccccn1,-0.8,-0.6,0.0,4480,.,.,.
CN(C)C(=O)N1CCN(C(=O)c2ccco2)CC1,-2.1,-0.3,5.1,5997,.,.,.
CCCCN(c1ccccc1)S(=O)(=O)c1cccc(C(=O)O)c1,-4.2,-0.3,-3.8,4443,.,.,.
COc1cc(OC)c(CNC2CCCCCC2)cc1Br,-5.2,-0.7,3.4,3245,.,.,.
COc1ccc(C(CC(=O)Nc2cc(C)ccn2)N2Cc3ccccc3C2=O)cc1 (stereo not drawn),5.7,5.7,109.9*,3901,1.0,0.2,-2.2
O=C(NC1CCCc2ccccc21)C1CCCC1 (stereo not drawn),32.6*,-8.0,?,4522,0.2,-1.6,-3.7
CCn1ncc(Br)c1C(=O)Nc1cc(C)on1,-1.1,3.2,2.9,4254,.,.,.
O=C(Nc1ccc(S(=O)(=O)Nc2ccccn2)cc1)c1cccc(Cl)c1,-4.3,-1.9,36.4*,3864,0.2,-3.1,-1.7
CC(=O)N(Cc1ccccc1)Cc1nc2sc(C)c(C)c2c(=O)[nH]1,-6.5,-0.9,-3.1,3475,.,.,.
CSc1ncc(Cl)c(C(=O)Nc2ccccc2C)n1,30.1*,0.7,-12.5,3352,-0.5,-5.1,-2.5
COc1ccc(C(=O)NCCn2ccc3ccccc32)cc1,36.5*,53.0*,10.9,9335,1.6,12.9,0.6
